# From the supplement of paper PMC6555819
# Tested on: LXRa homodimer (NR concentration 270 nM)
# Assay: PBM binding z-score (relative to random genomic background probes); higher = stronger binding; sequences stand for … in GC…GCGATTGACAGCGTAGAATGAAGG
# Method in brief: (§1)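 Probes were double-stranded and carried 34-nt variable regions with direct-repeat seeds, single-nucleotide variants, half-site ablations and random human genomic background sequences, printed on custom Agilent 4×180K protein-binding microarrays. Arrays were incubated 1 h with ligand-free nuclear receptor dimers in PBS pH 7.4, 2% milk, 0.02% Triton X-100, 1 mM DTT, 0.2 mg/mL BSA and 0.4 mg/ml salmon testes DNA. Antibodies against each partner (one per run) detected binding, and scanned fluorescence was regression-normalized. Binding z-scores use the random background probes as reference.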
row,Sequence,PBM binding z-score
1,ACAGACAGGTGAGTGAAGGTAACTCATCTGGACG,-0.402
2,GCGACTGGGGCATCAGCAGGTTATCATAACTTAA,-0.199
3,ACTATTAGTTGACTTAGGGTAACCGATACGACGC,1.21
4,TCTCGGAGGACAGGAAGGTCAGAGCTTTCCAGAG,0.00105
5,CTGCCTAGGTCAGGGCCAGTATAGGAGGAACGTT,-0.475
6,TGAATGAGGTTATAAAATCAGGGAACGTTGCAAA,-0.31
7,ACAGACAGGTGATGAAGGTGACTCAGGCTATCAT,-0.267
8,CGACCAAGGTCATAGGAGGTCAGTGAAGACAGAT,4.51
9,GTTACAGGGTCAGCTAGAGGCCAGAGTATGGAAA,-0.168
10,CCTTACGGGTCACTGACAGGTTATACCATTTGGA,0.698
11,ATCTCTAGGTAAAGTTCAGTGAGAGATCGATAGA,1.42
12,ATCTCTAGGTAACAAATTCAGTGAAAGAGAGGAC,0.441
13,CGTCCAAGGTCAAGGTCAGTGTAAGAGACTCGAA,1.6
14,CGTACAAGGTCAGAGAGGTCAGTGAATGCCGAGT,3.38
15,ACTTACGGGTAAACGAGGTTATAGCACGCGTATA,0.806
16,GCTGCTAGGTCAGGTGGGTCAGCTAACGGGTACG,-0.394
17,CCTACTGTGCCACGAAAGGTCATTGATTCAGTGA,5.47
18,CCTGCTAGGTCAATGGTCAGCAAAAGCAGCTCGC,0.13

# Tested on: LXRb:RXRa (NR concentration 270 nM, RXRa partner concentration 90 nM)
# Assay: as above
# Method in brief: as §1
row,Sequence,PBM binding z-score
1,CCTAGTTGGTCAGCAGGTCACACACCGGATATGA,2
2,TGAAGGAGGTTAAAGATCAGGGAACGTGGCGTCG,1.62
3,GCTAGCAGGCCAATTGGGTCACTCAATGACGGGC,-0.122
4,TCAGACTGGTGAAGGTAACTCAGGTACGCAGTCG,0.192
5,CAGCCTAGGTCACGGCCAGTATAGGAGGAACGTT,2.7
6,CTCGAAAGGTCGTGCTCAGGTGAGTAAACCAAAC,3.25
7,GCTTGAAGATCAAGGTTAAGAAAGACTAAGCTAA,0.434
8,CCTAGCAGGCCGGGGTCACTCAAGCATTTCGCTT,3.88
9,CAGCCTAGGTCAGGGCCACTATAGGAGGAACGTT,0.816
10,CCGACTGGAGCAAAGGTTACCATACTCAGTACGA,1.71
11,TGAATGAGGTTATAAGATCTGGGAACGTTGCAAA,1.06
12,GATACAGGGTCAGCTAGAGGCCAGGGTATGGAAA,2.46
13,ACACACAGGTGATGAAGGTAACTCAGGCTATCAT,-0.0371
14,AGCTCTAGGTAAAGATAGTTCAGTGAATGCAAAT,0.693
15,CCTACTGGGCCAAAAAGGTCAATGATGCCGATAA,3.86
16,GCTCGGACGACAAGGTCAGAGCTTTGTCCGTAGA,0.912
17,GGAACGAGGGCAAAGTTGATAGCTTCTGTCGACG,0.608
18,ATATGTGGGTTACATCCGGGTCATTCAGGCTATG,3.06
19,CGAACTAGGTCATTGACAGGACTGTGAATAGTAA,1.81
20,TGAATGAGGTTATAAGATTAGGGAACGTTGCAAA,1.21

row,Sequence,PBM binding z-score
1,GCTAGTTGCTCAGTAAAAGGTCACACACCGGTCG,4.02
2,TTACCAAGGTGAGCTGAGGTCGTTAATCCAACTC,0.852
3,ACAGACAGGTGAGTGAAGGTAACTCATCTGGACG,-0.512
4,GCGACTGGGGCATCAGCAGGTTATCATAACTTAA,0.87
5,ACTATTAGTTGACTTAGGGTAACCGATACGACGC,0.679
6,TCTCGGAGGACAGGAAGGTCAGAGCTTTCCAGAG,0.899
7,CTGCCTAGGTCAGGGCCAGTATAGGAGGAACGTT,0.634
8,TGAATGAGGTTATAAAATCAGGGAACGTTGCAAA,1.02
9,ACAGACAGGTGATGAAGGTGACTCAGGCTATCAT,0.143
10,CGACCAAGGTCATAGGAGGTCAGTGAAGACAGAT,5.89
11,GTTACAGGGTCAGCTAGAGGCCAGAGTATGGAAA,2.39
12,CCTTACGGGTCACTGACAGGTTATACCATTTGGA,3.61
13,ATCTCTAGGTAAAGTTCAGTGAGAGATCGATAGA,0.981
14,ATCTCTAGGTAACAAATTCAGTGAAAGAGAGGAC,0.288
15,CGTCCAAGGTCAAGGTCAGTGTAAGAGACTCGAA,4.66
16,CGTACAAGGTCAGAGAGGTCAGTGAATGCCGAGT,4.41
17,ACTTACGGGTAAACGAGGTTATAGCACGCGTATA,1.56
18,GCTGCTAGGTCAGGTGGGTCAGCTAACGGGTACG,0.981
19,CCTACTGTGCCACGAAAGGTCATTGATTCAGTGA,4.73
20,CCTGCTAGGTCAATGGTCAGCAAAAGCAGCTCGC,1.33

# Tested on: LXRb homodimer (NR concentration 270 nM)
# Assay: as above
# Method in brief: as §1
row,Sequence,PBM binding z-score
1,CCTAGTTGGTCAGCAGGTCACACACCGGATATGA,0.372
2,TGAAGGAGGTTAAAGATCAGGGAACGTGGCGTCG,0.187
3,GCTAGCAGGCCAATTGGGTCACTCAATGACGGGC,-1.32
4,TCAGACTGGTGAAGGTAACTCAGGTACGCAGTCG,-1.07
5,CAGCCTAGGTCACGGCCAGTATAGGAGGAACGTT,-0.639
6,CTCGAAAGGTCGTGCTCAGGTGAGTAAACCAAAC,0.181
7,GCTTGAAGATCAAGGTTAAGAAAGACTAAGCTAA,-0.944
8,CCTAGCAGGCCGGGGTCACTCAAGCATTTCGCTT,-0.234
9,CAGCCTAGGTCAGGGCCACTATAGGAGGAACGTT,-0.559
10,CCGACTGGAGCAAAGGTTACCATACTCAGTACGA,-0.613
11,TGAATGAGGTTATAAGATCTGGGAACGTTGCAAA,-0.0795
12,GATACAGGGTCAGCTAGAGGCCAGGGTATGGAAA,-0.476
13,ACACACAGGTGATGAAGGTAACTCAGGCTATCAT,-0.0459
14,AGCTCTAGGTAAAGATAGTTCAGTGAATGCAAAT,-0.0126
15,CCTACTGGGCCAAAAAGGTCAATGATGCCGATAA,-0.306
16,GCTCGGACGACAAGGTCAGAGCTTTGTCCGTAGA,-1.26
17,GGAACGAGGGCAAAGTTGATAGCTTCTGTCGACG,-0.484
18,ATATGTGGGTTACATCCGGGTCATTCAGGCTATG,1.12
19,CGAACTAGGTCATTGACAGGACTGTGAATAGTAA,0.103
20,TGAATGAGGTTATAAGATTAGGGAACGTTGCAAA,-0.0904

row,Sequence,PBM binding z-score
1,GCTAGTTGCTCAGTAAAAGGTCACACACCGGTCG,0.393
2,TTACCAAGGTGAGCTGAGGTCGTTAATCCAACTC,-1.14
3,ACAGACAGGTGAGTGAAGGTAACTCATCTGGACG,-0.306
4,GCGACTGGGGCATCAGCAGGTTATCATAACTTAA,-0.615
5,ACTATTAGTTGACTTAGGGTAACCGATACGACGC,0.748
6,TCTCGGAGGACAGGAAGGTCAGAGCTTTCCAGAG,-0.565
7,CTGCCTAGGTCAGGGCCAGTATAGGAGGAACGTT,-1.25
8,TGAATGAGGTTATAAAATCAGGGAACGTTGCAAA,0.05
9,ACAGACAGGTGATGAAGGTGACTCAGGCTATCAT,-0.348
10,CGACCAAGGTCATAGGAGGTCAGTGAAGACAGAT,0.466
11,GTTACAGGGTCAGCTAGAGGCCAGAGTATGGAAA,0.166
12,CCTTACGGGTCACTGACAGGTTATACCATTTGGA,-0.46
13,ATCTCTAGGTAAAGTTCAGTGAGAGATCGATAGA,0.57
14,ATCTCTAGGTAACAAATTCAGTGAAAGAGAGGAC,1.15
15,CGTCCAAGGTCAAGGTCAGTGTAAGAGACTCGAA,0.633
16,CGTACAAGGTCAGAGAGGTCAGTGAATGCCGAGT,0.711
17,ACTTACGGGTAAACGAGGTTATAGCACGCGTATA,0.485
18,GCTGCTAGGTCAGGTGGGTCAGCTAACGGGTACG,-0.0608
19,CCTACTGTGCCACGAAAGGTCATTGATTCAGTGA,1.31
20,CCTGCTAGGTCAATGGTCAGCAAAAGCAGCTCGC,-0.077
